Test results: PubChem BioAssay AID588800 (Johns Hopkins Ion Channel Center, 2011)
Calls of active or inactive are those of the source.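 Rule for the calls: active = peak inhibition of the KCNQ2 potassium channel above 30% at some tested dose, plus a fitted dose response curve; inactive = no inhibition at any dose, or no curve.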

biological target: Potassium voltage-gated channel subfamily KQT member 2 (Rattus norvegicus) (UniProt O88943); assay: rat KCNQ2 channel inhibition, SAR follow-up, selectivity assay for KCNK9 inhibitor project, cell-based, FluxOR thallium flux, CRC set 2 (AID 588800); details: KCNQ2-expressing cells; series mostly up to 30 µM
Sequence (O88943 whole entry, looked up): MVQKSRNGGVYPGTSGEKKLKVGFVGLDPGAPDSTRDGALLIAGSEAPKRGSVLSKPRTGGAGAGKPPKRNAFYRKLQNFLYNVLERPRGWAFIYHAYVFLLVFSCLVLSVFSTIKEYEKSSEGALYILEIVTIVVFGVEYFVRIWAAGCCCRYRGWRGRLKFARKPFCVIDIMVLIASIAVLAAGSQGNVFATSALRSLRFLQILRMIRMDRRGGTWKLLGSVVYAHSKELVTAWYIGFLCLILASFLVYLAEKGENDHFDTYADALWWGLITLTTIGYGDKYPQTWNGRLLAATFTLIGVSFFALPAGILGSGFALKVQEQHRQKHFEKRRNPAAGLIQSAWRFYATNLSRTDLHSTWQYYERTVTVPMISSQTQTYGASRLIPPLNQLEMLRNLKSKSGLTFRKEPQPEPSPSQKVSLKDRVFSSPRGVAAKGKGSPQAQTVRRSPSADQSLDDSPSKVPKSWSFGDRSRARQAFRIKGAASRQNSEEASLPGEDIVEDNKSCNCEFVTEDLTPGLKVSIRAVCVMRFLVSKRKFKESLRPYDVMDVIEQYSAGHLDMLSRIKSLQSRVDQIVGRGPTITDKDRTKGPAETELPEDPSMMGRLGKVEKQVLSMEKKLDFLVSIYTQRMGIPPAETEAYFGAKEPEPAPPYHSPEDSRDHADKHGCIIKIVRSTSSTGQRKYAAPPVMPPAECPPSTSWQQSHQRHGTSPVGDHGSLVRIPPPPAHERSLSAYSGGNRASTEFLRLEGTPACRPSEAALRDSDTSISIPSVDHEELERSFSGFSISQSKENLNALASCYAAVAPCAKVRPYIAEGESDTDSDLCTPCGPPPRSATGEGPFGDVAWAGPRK

outcome, inactive:
CCOc1ccccc1NC(=O)c1cccc(NC(=O)c2cccc(C(F)(F)F)c2)c1
COc1ccc(-c2n[nH]c(=S)n2C(C)C2CC3CCC2C3)cc1 (stereo not drawn)
CCOc1ccccc1C(=O)Nc1cccc(NC(=O)c2ccccc2C(F)(F)F)c1
CCOc1ccccc1NC(=O)c1cccc(NC(=O)C2CCCC2)c1
CCOc1ccccc1NC(=O)c1cccc(C(=O)NC2CCCC2)c1
CCOc1ccccc1NC(=O)c1cccc(NC(=O)c2ccccc2C)c1
O=C(Nc1cccc(NC(=O)c2cccc(C(F)(F)F)c2)c1)c1ccccc1
CCOc1ccccc1NC(=O)c1cccc(NC(=O)C(C)(C)C)c1
O=C(Nc1cccc(NC(=O)c2cccs2)c1)c1ccccc1
CCOc1ccccc1NC(=O)c1cccc(NC(=O)c2ccc(OC)cc2)c1
Cc1cccc(C(=O)Nc2cccc(NC(=O)c3ccc(C(F)(F)F)cc3)c2)c1
COc1ccccc1-c1n[nH]c(=S)n1C(C)C1CC2CCC1C2 (stereo not drawn)
O=C(Nc1cccc(NC(=O)c2ccoc2)c1)c1ccccc1
CC(C1CC2CCC1C2)n1c(-c2ccsc2)n[nH]c1=S (stereo not drawn)
CCOc1ccccc1NC(=O)c1cccc(NC(=O)c2ccc(C(F)(F)F)cc2)c1
CCOc1ccccc1NC(=O)c1cccc(NC(=O)c2ccccc2OC)c1
Cc1cccc(C(=O)Nc2cccc(NC(=O)c3ccccc3)c2)c1
COc1ccccc1C(=O)Nc1cccc(NC(=O)c2ccccc2OC)c1
